{
  "source": "PubChem BioAssay (Tox21)",
  "note": "Values joined by “and” are separate entries in the source; they are usually repeats but may differ in a detail not shown here. Equal entries are not always repeated. Records with an inconclusive call do not appear. A call without a number means that no potency is given here. Active and inactive are the calls of the source. The call rests on the fitted dose curve; in most records, active means well fitted cell-killing curve with a large enough effect in the repeat runs; inconclusive means weak or mixed curves, or effect the other way; inactive means flat fitted curve, though single readings scatter. Potency means the concentration at half of the fitted maximal effect.",
  "data": [
    {"test": "qHTS assay to identify small molecule antagonists of the androgen receptor (AR) signaling pathway using the MDA cell line - cell viability counter screen (AID 743041; further: nearly all actives have a fitted effect of over 45% in size)", "conditions": "MDA-kb2 viability, CellTiter-Fluor, 16 h, cells co-treated with R1881 androgen agonist; series mostly up to 70.3 µM", "text": "National Center for Advancing Translational Sciences [NCATS]\nNIH Chemical Genomics Center [NCGC]\nU.S. Environmental Protection Agency [EPA]\nNational Institutes of Environmental Health Sciences [NIEHS]\nNational Toxicology Program [NTP]\nU.S. Food and Drug Administration [FDA]\nAndrogen receptor (AR), a nuclear hormone receptor, plays a critical role in AR-dependent prostate cancer and other androgen related diseases. Endocrine disrupting chemicals (EDCs) and their interactions with steroid hormone receptors like AR may cause disruption of normal endocrine function as well as interfere with metabolic homeostasis, reproduction, developmental and behavioral functions. To identify the compounds that inhibit AR signaling, MDA-kb2 AR-luc cell line (from ATCC, deposited by Wilson et al.) was used to screen the Tox21 10K compound library. MDA-kb2 AR-luc cell line is human breast carcinoma cell line that was stably transfected with a luciferase reporter gene under control of the MMTV promoter containing response elements for both androgen receptor (AR) and glucocorticoid receptor (GR). The cytotoxicity of the Tox21 compound library against the MDA-kb2 AR-luc cell line was tested in parallel by measuring the cell viability using CellTiter-Fluor assay (Promega, Madison, WI) in the same wells.\nTox21 Assay Protocol Summary:\nMDA-kb2 AR-luc cells were dispensed at 3,000 cells/4 uL/well of culture medium into white wall/solid-bottom 1536-well plates using a Multidrop Combi (ThermoFisher Scientific, Waltham, MA) dispenser. After the assay plates were incubated at a 37C and 0% CO2 for 5 hr, 23 nL of compounds dissolved in DMSO, positive controls or DMSO only was transferred to the assay plate by a Pintool station (Kalypsys, San Diego, CA), followed by addition of 1 uL of agonist (R1881) in culture medium using a Bioraptr Flying Reagent Dispenser (FRD) workstation (Beckman Coulter, Indianapolis, IN, USA). The plates were incubated at a 37C and 0% CO2 for 16 h. After 15.5 h incubation, 1uL of CellTiter-Fluor reagent (Promega) was added using a Bioraptr FRD to each plate for measuring cytotoxicity. The fluorescence intensity was quantified on a ViewLux plate reader (PerkinElmer, Shelton, CT) following 30 min incubation at 37C and 0% CO2.", "values": [
      {"smiles": "CN(C)CCc1c[nH]c2cccc(O)c12", "Potency": "inactive"},
      {"smiles": "CCCCCCCCCCCCCCCC[N+](C)(C)C", "Potency": "61.1 µM (active)"},
      {"smiles": "CCc1nn(C)c(C(=O)NCc2ccc(C(C)(C)C)cc2)c1Cl", "Potency": "0.0863 µM (active)"},
      {"smiles": "CC(C)[C@H](C(=O)OC(C#N)c1cccc(Oc2ccccc2)c1)c1ccc(OC(F)F)cc1", "note": "(stereo not given in full)", "Potency": "inactive"},
      {"smiles": "Cc1cc(C(C)(C)c2cc(C)c(O)c(C)c2)cc(C)c1O", "Potency": "inactive"},
      {"smiles": "O=C(O)COc1nc(Cl)c(Cl)cc1Cl", "Potency": "inactive"},
      {"smiles": "O=CC(Br)(Br)Br", "Potency": "inactive"},
      {"smiles": "Cn1cc(C2=C(c3cn(C4CCN(Cc5ccccn5)CC4)c4ccccc34)C(=O)NC2=O)c2ccccc21", "Potency": "inactive"},
      {"smiles": "BrC(Br)Br", "Potency": "inactive"},
      {"smiles": "CN(C)C1CSSSC1", "Potency": "inactive"},
      {"smiles": "Oc1c(Br)c(Br)c(Br)c(Br)c1Br", "Potency": "inactive"},
      {"smiles": "CN(C)[C@@H]1C(=O)C(C(N)=O)=C(O)[C@@]2(O)C(=O)C3=C(O)c4c(O)ccc(Cl)c4[C@@](C)(O)[C@H]3C[C@@H]12", "Potency": "inactive"},
      {"smiles": "N#CCCSCCC#N", "Potency": "inactive"},
      {"smiles": "CC(C)(C)c1cc([N+](=O)[O-])cc(C(C)(C)C)c1O", "Potency": "12.2 µM (active)"},
      {"smiles": "CC(C)OC(=S)S", "Potency": "inactive"},
      {"smiles": "CC(C)(C)c1ccc(CSc2cnn(C(C)(C)C)c(=O)c2Cl)cc1", "Potency": "0.0306 µM (active)"},
      {"smiles": "C[C@H]1O[C@@H](O[C@H]2[C@@H](O)C[C@H](O[C@H]3[C@@H](O)C[C@H](O[C@H]4CC[C@@]5(C)[C@H](CC[C@@H]6[C@@H]5CC[C@]5(C)[C@@H](C7=CC(=O)OC7)CC[C@]65O)C4)O[C@@H]3C)O[C@@H]2C)C[C@H](O)[C@@H]1O", "Potency": "inactive"},
      {"smiles": "COC(=O)N(C(=O)N1CO[C@@]2(C(=O)OC)Cc3cc(Cl)ccc3C2=N1)c1ccc(OC(F)(F)F)cc1", "Potency": "inactive"},
      {"smiles": "O=[N+]([O-])c1cc([N+](=O)[O-])c2ccccc2c1", "Potency": "inactive"},
      {"smiles": "CC[C@H](C)[C@H]1O[C@]2(C=C[C@@H]1C)C[C@@H]1C[C@@H](C/C=C(\\C)[C@@H](O[C@H]3C[C@H](OC)[C@@H](O[C@H]4C[C@H](OC)[C@@H](O)[C@H](C)O4)[C@H](C)O3)[C@@H](C)/C=C/C=C3\\CO[C@@H]4[C@H](O)C(C)=C[C@@H](C(=O)O1)[C@]34O)O2", "Potency": "inactive"},
      {"smiles": "[CH3][Hg][Cl]", "Potency": "inactive"},
      {"smiles": "O=c1[nH]c2ccccc2n1CCCN1CCC(n2c(=O)[nH]c3cc(Cl)ccc32)CC1", "Potency": "inactive"},
      {"smiles": "C=CC(=O)OCCCCOC(=O)C=C", "Potency": "inactive"},
      {"smiles": "O=c1oc2ccccc2c(O)c1Cc1c(O)c2ccccc2oc1=O", "Potency": "inactive"},
      {"smiles": "N#CSCSC#N", "Potency": "62.5 µM (active) and 60.5 µM (active)"},
      {"smiles": "Clc1ccc(CO/N=C(\\Cn2ccnc2)c2ccc(Cl)cc2Cl)c(Cl)c1", "Potency": "inactive"},
      {"smiles": "COc1ccc(OC)c(CC(C)N)c1", "note": "(stereo not given)", "Potency": "inactive"},
      {"smiles": "FC(Cl)(Cl)Cl", "Potency": "inactive"},
      {"smiles": "Clc1ccc(-c2ccc(Cl)c(Cl)c2Cl)c(Cl)c1Cl", "Potency": "inactive"},
      {"smiles": "C1CCC2CCCCC2C1", "note": "(stereo not given)", "Potency": "inactive"},
      {"smiles": "CC(C)CC(C)N", "note": "(stereo not given)", "Potency": "inactive"},
      {"smiles": "C=CC(=O)OCC(COC(=O)C=C)(COC(=O)C=C)COC(=O)C=C", "Potency": "7.7 µM (active)"},
      {"smiles": "O=[N+]([O-])c1cc(C(F)(F)F)c(Cl)c([N+](=O)[O-])c1Cl", "Potency": "54.5 µM (active)"},
      {"smiles": "CC(=O)/C=C/c1ccc2c(c1)OCO2", "Potency": "inactive"},
      {"smiles": "S=C=Nc1cccc2ccccc12", "Potency": "inactive"},
      {"smiles": "O=[N+]([O-])O.O=[N+]([O-])O.[Cd]", "Potency": "inactive"},
      {"smiles": "CCOP(=S)(OCC)OC(Cl)C(Cl)(Cl)Cl", "note": "(stereo not given)", "Potency": "inactive"},
      {"smiles": "S=C(SSC(=S)N1CCCCC1)N1CCCCC1", "Potency": "1.06 µM (active)"},
      {"smiles": "N#C/C=C/C#N", "Potency": "inactive"},
      {"smiles": "COc1ccc(N)cc1N", "Potency": "inactive"}
    ]}
  ]
}
